# Assay outcomes: PubChem, National Center for Advancing Translational Sciences (NCATS)
# The list is not random: actives were taken first. Their share in the collection is about 1.5%.
# FEN1 inh-1: inhibitors of human flap endonuclease 1; P39748; Recombinant FEN1 flap cleavage, fluorescence, 15 min; Potency, µM (titrated, usually from 114 µM), usual class: inhibitors; 390,000 compounds, 0.35% hits; AID 588795; note: nearly all actives have a fitted effect of over 65% in size
#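 Nuclease activity of 10 nM FEN1 was measured after 15 min of room-temperature exposure to titrated compounds, by adding 50 nM flap substrate and reading plates at 0 and 15 min.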
# PI5P4Ka inh: inhibitors of human PI5P4K alpha; max response, %; 330,000 compounds, 1.2% hits; P48426; PI5P4Kalpha enzyme, ADP-Glo luminescence, 60 min; stronger effect = lower value; active = max response of -50% or lower; inconclusive = between -30% and -50%; inactive = -30% or higher; note: value at the top dose of about 77 µM
#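 Reactions run in 0.038 M HEPES pH 7.4, 0.28 mM EGTA, 0.1% CHAPS and 5% DMSO, with PI5P4Kalpha, substrate, compound and 5 microM ATP final, one hour at room temperature. Readout is ADP-Glo luminescence.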
# RECQ1 inh: inhibitors of human RECQ1 DNA helicase. RECQ1 DNA unwinding, red fluorescence kinetic read. Potency, µM (series often up to 57.3 µM), usual class: inhibitors. 240,000 compounds, 0.54% hits. AID 2549; note: nearly all actives have a fitted effect of over 30% in size
# Target sequence (P46063 whole entry, looked up): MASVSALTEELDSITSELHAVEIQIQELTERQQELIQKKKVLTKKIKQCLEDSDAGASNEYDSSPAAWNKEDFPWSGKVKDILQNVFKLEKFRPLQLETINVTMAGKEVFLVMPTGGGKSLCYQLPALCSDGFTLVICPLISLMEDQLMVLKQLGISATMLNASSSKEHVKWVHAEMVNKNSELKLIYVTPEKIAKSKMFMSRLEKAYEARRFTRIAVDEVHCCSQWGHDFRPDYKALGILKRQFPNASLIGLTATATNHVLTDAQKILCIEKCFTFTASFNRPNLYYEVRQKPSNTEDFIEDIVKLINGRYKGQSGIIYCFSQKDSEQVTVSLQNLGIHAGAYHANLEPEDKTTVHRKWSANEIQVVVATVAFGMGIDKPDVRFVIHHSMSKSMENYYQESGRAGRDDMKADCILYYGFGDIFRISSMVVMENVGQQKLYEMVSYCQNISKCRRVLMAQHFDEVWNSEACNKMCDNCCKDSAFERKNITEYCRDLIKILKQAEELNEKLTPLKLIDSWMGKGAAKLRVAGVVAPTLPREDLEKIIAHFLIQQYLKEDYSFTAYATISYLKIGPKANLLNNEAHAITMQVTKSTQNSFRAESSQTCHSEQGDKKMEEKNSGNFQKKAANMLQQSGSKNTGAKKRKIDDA
#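 50 nM RECQ1T1 preincubated 15 min with compound in Tris pH 8.0 buffer with MgCl2, DTT, Tween-20 and 2.5 ug/ml poly(dI-dC); started with 200 nM TAMRA/BHQ-2 forked duplex and 2 mM ATP. Unwinding read as fluorescence (525/598 nm), two reads 2 h apart.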
# APE1 inh: blocks human APE1 abasic DNA cleavage; recombinant APE1, TAMRA/BHQ-2 abasic DNA cleavage fluorescence; 350,000 compounds, 0.35% hits; Potency, µM (doses to about 65.8 µM), most hits filed as inhibitors; P27695; AID 2517; note: nearly all actives have a fitted effect of over 55% in size
#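 Compound pre-exposure to 0.75 nM APE1, 15 min at ambient temperature. Reaction initiated with 50 nM TAMRA/BHQ-2 THF substrate, read immediately in kinetic mode, 525 nm excitation, 598 nm emission.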
# BLM helicase inh: inhibitors of human Bloom syndrome helicase BLM; P54132; recombinant BLM DNA unwinding, fluorescence dequenching; Potency, µM (highest dose often 56.1 µM), usual class: inhibitors; 350,000 compounds, 0.2% hits; note: nearly all actives have a fitted effect of over 35% in size
# WRN inhibitor: inhibitors of human WRN helicase | AID 651768 | WRN helicase unwinding, fluorescent forked duplex, kinetic | 360,000 compounds, 0.46% hits | Potency, µM (titrated, usually from 114 µM), hits mostly inhibitors; note: nearly all actives have a fitted effect of over 55% in size
#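 WRN at 20 nM final was preincubated with compound for 15 min at room temperature; reaction started with 100 nM forked duplex oligonucleotide carrying fluorophore and quencher plus 2 mM ATP (final). Unwinding followed kinetically by red fluorescence (ex 525/em 598 nm).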
# FEN1 inh-2: FEN1 inhibition, cherry-pick retest; FEN1 flap cleavage, TAMRA/BHQ2 fluorogenic DNA substrate; Potency, µM, actives largely listed as inhibitors; AID 720498; 880 compounds, 79% hits; shares compounds with FEN1 inh-1; note: nearly all actives have a fitted effect of over 60% in size
# Numbers stand for hits; - = inactive; ? = inconclusive; . = no result given; [ ] = another dose, or the depositor's remark. Unless noted, calls come from the whole dose curve; as a rule, active = well fitted curve in the direction sought with a large enough effect; inconclusive = small, poorly fitted or top-dose-only effect, or another doubt; inactive = no such curve, though single readings can be large; an effect the other way counts as inactive or inconclusive.
SMILES,FEN1 inh-1,PI5P4Ka inh,RECQ1 inh,APE1 inh,BLM helicase inh,WRN inhibitor,FEN1 inh-2
COC(=O)C(=O)/C=C(\O)c1c(C)cc(C)cc1C,?,-,-,-,-,-,38
COc1cccc(-c2nc(NCCN3CCOCC3)c3ccccc3n2)c1O,40µM,-,-,?,-,-,?
O=C(NNc1cc(N2CCOCC2)nc(N2CCOCC2)n1)c1ccc([N+](=O)[O-])cc1,-,-,-,-,?,-[11.6 µM],?
COc1cc(C)c(C(=O)CC(=O)c2c(C)cc(OC)cc2C)c(C)c1,-,-,.,.,.,-,.
CCOC(=O)C1CCNC(=O)C1=O (configuration not stated),20µM,-,.,.,.,-,21
CN(C)CCOC(=O)c1ccc2[nH]c3c(c2c1)CSCC3,50µM,-,-,-,-,-[11.6 µM],85
Cc1ccc(Cc2nc3ccccc3nc2SCC(=O)N2CCCCC2C)cc1 (configuration not stated),-,.,.,.,-,.,.
CC1(C)CCC(=O)c2ccccc21,-,-,.,.,.,-,.
Cc1cc(N/N=C/c2ccc(O)cc2)c2cccc(C)c2n1,?,-,.,?,?,45µM,38
O=C1C2C3C=CC(C2C(=O)N1c1nccs1)C1C(=O)N(c2nccs2)C(=O)C31 (configuration not stated),-,-,-,?,-,-,.
O=C1CN(C(=O)COC(=O)c2ccc([N+](=O)[O-])s2)c2ccccc2N1,?,-,.,?,.,-,7.6
O=c1nc2c(O)cccn2c2c1c(=O)[nH]c1ccccc12,56µM,-58,-,-,7.9µM,?,34
COc1cc(OC)cc(C(=O)Nc2cc3c(cc2N2CCCC2)n(C)c(=O)c(=O)n3C)c1,-,.,.,.,-,.,.
O=[N+]([O-])c1ccc(O/N=[N+](\[O-])N2CCCCC2)c([N+](=O)[O-])c1,-,.,.,.,.,.,.
O=C1COc2ccc(C(=O)COC(=O)/C=C/c3ccc(Br)o3)cc2N1,?,-80,.,?,.,35µM,?
O=C(Nc1cc(C(=O)Nc2ccccc2C(=O)O)cc(C(=O)Nc2ccccc2C(=O)O)c1)c1ccccc1,25µM,-82,.,-,-,40µM,34
CN(C(=S)NC(=O)c1ccc(F)cc1)C1CCCCC1,-,-,.,-,-,-,.
O=C(NN1C(=O)/C(=C/c2ccc(O)cc2)SC1=S)c1cccc(O)c1,-,-,.,-,-,-[11.6 µM],?
O=c1c2cc(N3CCOCC3)ccc2[nH]c(=S)n1Cc1ccc(Cl)cc1,-,-,-,-,-,-,.
CCOc1ccccc1N1C(=O)c2ccccc2N/C1=C\N1CCN(C(=O)c2ccco2)CC1,-,.,.,.,.,.,.
Cc1ccc(NC(=O)CN2C(=O)S/C(=C\c3cc(Cl)c(OCC(=O)O)c(Cl)c3)C2=O)cc1,45µM,?,.,7.5µM,?,-[11.6 µM],76
O=C(NCc1ccccc1C(F)(F)F)c1cccc2c1C(=O)c1ccc(N3CCC(N4CCCCC4)CC3)cc1S2(=O)=O,.,-,.,.,.,-,76
COc1cc(NC(=O)c2cc3c(C)nc4ccccc4c3o2)cc(OC)c1OC,?,-,-,?,-,?,?
C=CCOc1ccc(Br)cc1/C=C1/SC(=Nc2ccc(C(=O)O)cc2)NC1=O,25µM,-72,-,-,-,-[11.6 µM],?
COc1ccc(C(=O)c2coc3ccc(OC(C)=O)cc23)cc1,-,-,.,-,-,-,.
SMILES,FEN1 inh-1,PI5P4Ka inh,RECQ1 inh,APE1 inh,BLM helicase inh,WRN inhibitor,FEN1 inh-2
C#CCOCCOCCOCCNc1nc(N2CCN(C(=O)[C@H](CCC(=O)O)n3cc(C(N)[C@H](C)CC)nn3)CC2)nc(N2CCN(C(=O)[C@H](Cc3cc4ccccc4[nH]3)n3cc(C(N)[C@H](C)CC)nn3)CC2)n1 (some centres not stated),.,.,-,-,-,.,.
COc1cc(C)c2c(c1C=O)Oc1c(c(C)c(O)c3c1C(O)OC3=O)OC2=O (configuration not stated),?,-64,14µM,13µM,-,50µM,76
CCn1cc(C(=O)O)c(=O)c2cc(F)c(N/N=C/c3ccccc3)cc21,?,-,-,-,-,-,38
O=c1c2ccccc2nc2sc(Nc3ccc4c(c3)CNC4)nn12,.,.,.,.,.,.,38
CC(C)CCNC(=O)CN1C(=O)CCn2nc(-c3cn(C)c4ccccc34)cc21,-,.,.,.,-,.,.
CCOC(=O)C1CCCN(C(=O)c2c(C)nn(-c3ccc(F)cc3)c2-n2cccc2)C1 (configuration not stated),-,.,.,.,-,.,.
Nc1ccc(Br)c2cccnc12,?,-,-,-,-,-,67
CCOc1ccc(C2c3[nH]c4ccccc4c3CCN2C(=O)CCc2ccccc2)cc1 (configuration not stated),-,.,.,.,-,.,.
C/C(=N\Nc1nc2ccccc2c(=O)n1O)c1ccco1,?,?,.,-,-,-[11.6 µM],30
O=C1CCSc2ccc(S(=O)(=O)Nc3ccc(Cl)c(C(F)(F)F)c3)cc2N1,-,.,.,.,-,.,.
CCN(CC)c1ccc(C2C(C(=O)OC)=C(C)NC(C)=C2C(=O)OC)cc1,-,-,-,-,-,-,.
O=C(N/N=C/c1cccnc1)c1cc(O)c(O)c(O)c1,4µM,-,.,?,-,?,6
NC(=S)NN=Cc1ccc(-c2ccc(S(=O)(=O)Nc3ncccn3)cc2)o1,79µM,-55,.,-,.,25µM,24
O=C(COC(=O)c1cc(NS(=O)(=O)c2cccs2)ccc1O)Nc1ccc(F)c(F)c1F,-,-,-,-,-,-,.
Nc1ccc2nc3c(=O)n(C4CCCCC4)c(=O)[nH]c3nc2c1,-,?,-,-,-,-,.
COc1cc([N+](=O)[O-])ccc1NC(=O)Nc1cnccn1,-,-,.,-,-,-,?
O=C(NCc1ccc2c(c1)OCO2)c1ccc(Br)cc1,-,-,.,-,-,-,.
COC(CNC(=O)c1cccnc1)OC,-,-,-,-,-,-,.
CCN1CCC(N(Cc2cccc(OC)c2)C(=O)Nc2cccc(C)c2C)CC1,-,.,.,.,-,.,.
O=C1NN(c2ccc(Cl)cc2)C(=O)/C1=C\c1ccc(-c2cccc(C(=O)O)c2)o1,50µM,-69,?,7.9µM,-,?,67
CC(C)c1ccc(NC(=O)C2C3C=CC(CC3)C2C(=O)O)cc1 (configuration not stated),-,-,.,.,.,-,.
O=[N+]([O-])c1ccc(N/N=C/c2ccc(O)c(O)c2O)c(S(=O)(=O)N2CCOCC2)c1,20µM,-98,?,?,-,?,34
COc1ccc(OC)c(-c2csc(NC(=O)COC(=O)C3CCC3)n2)c1,-,-,.,-,.,-,.
Cn1ncc2c(N3CCN(c4ccccc4Cl)CC3)ncnc21,-,.,.,.,-,.,.
CCC(CC)=NNc1ccc([N+](=O)[O-])cc1[N+](=O)[O-],-,-,-,-,-,-,.
O=C1NC(=O)/C(=C/c2ccc(-c3cccc([N+](=O)[O-])c3)o2)S1,?,-51,.,13µM,?,32µM,?
CCN(Cc1ccccc1)C(=O)Cn1c(=O)n(-c2ccccc2)c(=O)c2c1c1cc(C)ccc1n2C,-,.,.,.,-,.,.
O=C(Nc1ncccc1O)c1c(O)c2ccccc2[nH]c1=O,?,-,-,-,-,-[11.6 µM],?
